# Most compounds without a hit are left out; they make up all but 2.3% or so of the library.
# SIRT5 block = SIRT5 desuccinylase inhibitors, primary screen, biochemical, fluorescence imaging, single point, set 5 | 1.1% of 330,000 active | inhibition, % at 15 µM | NAD-dependent protein deacylase sirtuin-5, mitochondrial (Homo sapiens), Q9NXA8 | AID 652115, 2013 | Purified SirT5, succinyl-peptide AMC, trypsin-coupled fluorescence; in the data active means inhibition above about 15%
# Target sequence (Q9NXA8 whole entry, looked up): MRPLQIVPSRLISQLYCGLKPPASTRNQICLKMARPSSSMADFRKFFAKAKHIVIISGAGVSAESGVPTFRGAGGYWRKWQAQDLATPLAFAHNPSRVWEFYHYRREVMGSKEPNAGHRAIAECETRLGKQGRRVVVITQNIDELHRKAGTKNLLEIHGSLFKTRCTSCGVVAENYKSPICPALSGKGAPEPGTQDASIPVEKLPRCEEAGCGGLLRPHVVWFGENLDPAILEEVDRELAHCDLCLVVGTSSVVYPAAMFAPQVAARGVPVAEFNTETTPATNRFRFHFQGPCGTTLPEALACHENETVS
# Rtt109 HAT inh = inhibitors of C. albicans Rtt109/Vps75 HAT, primary screen, biochemical, ThioGlo CoA-SH fluorescence, plate reader; Histone acetyltransferase RTT109 (Candida albicans (strain SC5314 / ATCC MYA-2876)), …; purified Rtt109/Vps75, 4 h; inhibition, % at 34.9 µM; 0.16% of 330,000 active; AID 540336, 2011;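 active means inhibition of at least 50% in every replicate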
# PDI inh = inhibitors of human PDI, primary screen, biochemical, turbidity, single point, plate reader; inhibition, % at 10 µM; AID 588391, 2011; PDI insulin aggregation turbidity, A650, 90 min; Protein disulfide-isomerase (Homo sapiens), P07237; 0.052% of 350,000 active;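 active means mean inhibition across replicates of 30% or more, whatever share of single replicates reach that level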
# ERp5 inh = inhibitors of ERp5-driven insulin aggregation, primary screen, biochemical, turbidity, absorbance 650 nm, single point. 0.05% of 350,000 active. inhibition, % at 9.99 µM. Protein disulfide-isomerase A6 (Homo sapiens), Q15084. 90 min;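 active means mean replicate inhibition above about 25%, with every replicate also reaching it, limit read from the data, passing the limit was not always enough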
# DENV2 CPE = inhibitors of DENV2 cytopathic effect, primary screen, cell-based, plate reader, single concentration; DENV2-infected cells, cytopathic effect rescue; CPE inhibition, % at 9.99 µM; 1.7% of 350,000 active; AID 651640, 2012; in the data active means CPE inhibition above about 20%, passing the limit was not always enough; tested in BHK-21 cells;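 further: 0% = median of neutral control wells and 100% = median of positive control wells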
# Active calls of the source: *; . = no result given; ! = not active in a repeat.
SMILES,SIRT5 block,Rtt109 HAT inh,PDI inh,ERp5 inh,DENV2 CPE
C[C@@H]1CCCCO[C@H](CN(C)CC2CCCCC2)[C@@H](C)CN([C@H](C)CO)C(=O)c2cc(NC(=O)Nc3ccccc3)ccc2O1,4.8,.,.,1.6,20.5*
Cc1ccc([C@H]2C[C@H](n3cc(COC(=O)c4ccccc4)nn3)[C@@H](O)CN2C(=O)C2CCCCC2)cc1,-1.5,.,3.9,-5.8,52.1*
O=C(C[C@@H]1C=C[C@H](NC(=O)Nc2cc(F)ccc2F)[C@@H](CO)O1)Nc1ccc(-c2ccccc2)cc1,-0.6,.,.,.,4.3
COCCNS(=O)(=O)c1ccc2c(c1)C(=NO)c1cc(S(=O)(=O)NCCOC)ccc1-2,0.6,52.5*,9.6,0.4,-0.7
O=C(Nc1ccccc1Cl)c1cc(S(=O)(=O)N2CCCCC2)ccc1N1CCOCC1,.,60.0*,-0.5,.,.
COc1ccc(S(=O)(=O)N(C)C[C@H]2OCc3cnnn3CCCC(=O)N([C@H](C)CO)C[C@@H]2C)cc1,-5.4,.,-9.4,1.4,6.3
C[C@@H]1CN([C@H](C)CO)S(=O)(=O)c2ccc(/C=C/c3ccccc3)cc2O[C@H]1CN(C)Cc1ccccc1,23.3*,.,.,5.7,4.2
COCC(=O)N1CCCCN2[C@@H](CO)[C@H](c3ccc(-c4ccc(C)cc4)cc3)[C@@H]2C1,-2.5,.,.,3.1,46.7*
C[C@H]1CN([C@@H](C)CO)C(=O)c2cccc(NC(=O)Nc3ccccc3)c2O[C@@H]1CN(C)S(=O)(=O)c1ccc(Cl)cc1,-0.6,.,.,-2.3,8.3
Cc1ccc(S(=O)(=O)N[C@@H]2CC[C@@H](CC(=O)N3CCN(c4ccccc4)CC3)O[C@H]2CO)cc1,2.0,.,.,-1.6,0.9
O=C(C[C@@H]1C[C@H]2c3cc(NC(=O)Nc4ccccc4)ccc3O[C@H]2[C@H](CO)O1)NCCN1CCCCC1,-5.0,.,.,-0.2,3.9
O=C(NCC[C@H]1CC[C@H](NC(=O)c2ccccc2F)[C@H](CO)O1)c1ccc2c(c1)OCO2,5.1,.,.,3.3,0.1
CN(C)C(=O)c1cccc(-c2ccc([C@H]3[C@@H](CO)N4CCCCN(C(=O)C5CCC5)C[C@@H]34)cc2)c1,-2.3,.,.,4.7,.
Cc1ccccc1C(=O)Nc1ccc2nc3n(c(=O)c2c1)CCCC3,-1.9,0.8,5.0,1.5,-1.2
COCC#Cc1ccc2c(c1)O[C@@H](CN(C)Cc1ccncc1)[C@@H](C)CN([C@@H](C)CO)S2(=O)=O,-6.4,.,.,0.3,22.1*
COCC(=O)N1[C@@H](CO)[C@H](c2ccc(-c3cccc(OC)c3)cc2)C12CN(C(C)=O)C2,-6.6,.,.,-2.1,30.9*
CSc1cccc(CN2CCN(Cc3ccccc3)C(CCO)C2)c1 (configuration not stated),-6.8,0.7,10.3,3.5,-3.1
C[C@@H]1CN([C@H](C)CO)C(=O)Cc2cc(NS(=O)(=O)c3ccc(Cl)cc3)ccc2O[C@H]1CN(C)CC1CCCCC1,13.8,.,.,0.4,-3.1
N#C[C@H]1[C@@H](c2ccccc2-c2ccccc2)[C@@H](CO)N1C(=O)NC1CCCC1,-2.1,.,.,4.7,-9.0
Cc1cccc(C)c1NC(=O)CN(Cc1ccccc1)Cc1ccccc1,34.4*,.,.,-7.2,2.3
C[C@@H]1CN([C@H](C)CO)C(=O)c2cccc(NC(=O)Nc3ccc4c(c3)OCO4)c2O[C@H]1CN(C)C(=O)Nc1ccccc1,.,.,.,.,100.0*
CN1CCN(C(=O)C[C@H]2CC[C@@H]3[C@@H](COc4ccc(NC(=O)C5CCOCC5)cc4C(=O)N3C)O2)CC1,2.1,.,.,-2.0,-1.2
Cc1ccc(S(=O)(=O)N(C)C[C@H]2Oc3ccc(NC(=O)CCC(F)(F)F)cc3CC(=O)N([C@@H](C)CO)C[C@@H]2C)cc1,2.9,.,.,0.3,-10.3
CCOC(=O)[C@]12CCC=C1N(Cc1cccc3ccccc13)C(=O)[C@H](CC(=O)NCc1cccc3ccccc13)C2,-7.6,.,.,0.0,10.5
